± gives the standard deviation of the averaged measurements. In all, about 25,000 sequences were measured (“ln(normalized median fluorescence intensity)”: median about 8.9, highest 2% from about 10 on). This is one part of a sample in which the highest values are shown more often than they occur.

This assay relates to PfAP2-LT AP2 domain (GST-tagged). Put plainly: gcPBM binding intensity (ln(normalized median fluorescence intensity)); higher = stronger DNA binding. The method, boiled down:
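Using an Agilent 4 × 180k array, primer-extended double-stranded 36-bp intergenic genomic probes and negative controls were exposed for 1 h to GST-fused P. falciparum DNA-binding domains expressed in E. coli. Binding was carried out in 1× PBS with 1% milk, 0.2 mg/ml BSA, 0.5% salmon testes DNA and 0.03% Triton X-100, and protein was detected with Alexa488 anti-GST antibody and a 488 nm scan. Binding intensity is the highest Masliner-normalised natural-log median intensity across replicate spots of either probe orientation.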
As for “ACCTTTTGGATTATATGTACATATATATATATATAT [XGTACX_site2687]”, the “gcPBM binding intensity (ln)” value is 9.61 ± 0.26. With “CACCCCCACAGACACACACACACACCCACATATATA [CACACA_site365]”, the “gcPBM binding intensity (ln)” value worked out at 10.54 ± 0.035. Regarding “TACCAAAAGAAACACACACACAAAATATATAAATAT [CACACA_site1869]”, the “gcPBM binding intensity (ln)” value was 9.88 ± 0.28. For the sequence “AGATTATAAAATTCTACACACATATATACCTATATA [CACACA_site5848]”, the “gcPBM binding intensity (ln)” value was 9.04 ± 0.42. The figure for “CATTTTGTAAGATATGCACACATGGATCATATTTTA [CACACA_site423]” is 8.95 ± 0.34. In the case of “TTAAAAAATCACAACACACACACACCCAAAAAAAAA [CACACA_site1445]”, the “gcPBM binding intensity (ln)” value turned out to be 9.77 ± 0.26. Turning to “ATCAAGCACGAACACACACACACACGCACGCCCACA [CACACA_site6308]”, the “gcPBM binding intensity (ln)” value came to 10.3 ± 0.3. Then “AAATAATATAAACATACACACACACCGATATATATA [CACACA_site8945]”, with 9.92 ± 0.17. Then “TAACAAAAAGCACTTAGTACATATATATATATATAT [XGTACX_site1099]”, with 9.88 ± 0.44; and “AAAATGAACTCACGAGCACACACACCCATATATATA [CACACA_site8247]”, with 9.72 ± 0.25; and “AAAAAAAAAAAAAAAGCACACATCATATTTTAATTC [CACACA_site9109]”, with 8.87 ± 0.28. For the sequence “GATGCACTTTAAAAATGTACTTATACCTTTAATTGT [XGTACX_site6395]”, the “gcPBM binding intensity (ln)” value was determined as 8.76 ± 0.41. The figure for “AAGAAAATAAAAAGGTAAATATGTATAAATAAATAA [TGCATGCA_negctrl_site88]” is 8.71 ± 0.47; for “TACACAAATATATACATACACACATATATACGCATA [CACACA_site394]” it is 9.27 ± 0.3; for “AAAAAAAACAGACACACACACATACAAAATATATAT [CACACA_site1449]” it is 9.79 ± 0.3. Turning to “TATTTATTTAAAGGCACACATATTTTTATACTTTCT [CACACA_site3163]”, the “gcPBM binding intensity (ln)” value was 8.79 ± 0.49.

In the case of “TATATTATAAATTAATGTACGTAATTTTTTTTTTTT [XGTACX_site2500]”, the “gcPBM binding intensity (ln)” value stood at 8.38 ± 0.48. Then “ACCATACATACATACACACACACACCCATATATATA [CACACA_site2917]”, with 10.2 ± 0.26; and “TATATATATATATATATATATATATATATATGTATA [TGCATGCA_negctrl_site17]”, with 9.8 ± 0.38.

Regarding “TATATAAATGGACACACACACACCTTATAATTATTA [CACACA_site6093]”, the “gcPBM binding intensity (ln)” value came out at 10 ± 0.38. With “AATATTTTAATGCACACACACAAAAAAAAAAAAAAA [CACACA_site7374]”, the “gcPBM binding intensity (ln)” value came out at 9.18 ± 0.33. For “TATAGATACAGATACACACACACACCGACATATATA [CACACA_site5832]”, the “gcPBM binding intensity (ln)” value was determined as 10 ± 0.22. As for “TCAAAGCACAGATACACACACATATATATATATATA [CACACA_site287]”, the “gcPBM binding intensity (ln)” value is 10.18 ± 0.014. Then “TTAGAAATTCATTTTACACACAATTCAAAAGAATGT [CACACA_site2104]”, with 8.79 ± 0.42; and “AGGATACACAGACACACACACATATATATATATATA [CACACA_site907]”, with 10.47 ± 0.064; and “TAGATACAGAAACACACACACACATACATATATACA [CACACA_site3437]”, with 9.97 ± 0.24. On to “CATATACATAAACACACACACACATAAATAAATATA [CACACA_site4864]”, for which the “gcPBM binding intensity (ln)” value turned out to be 10 ± 0.13. The figure for “TATATCTTAATATACACACACACATATATATATATA [CACACA_site4968]” is 9.71 ± 0.014; for “ATATATTATATTTAAGTGCATTAATTAAAATGCTTA [GTGCAC_site9403]” it is 8.34 ± 0.36; for “AAAAAAAAAAAAAACATACACACAAATATATACATA [CACACA_site4010]” it is 9.05 ± 0.45. Then “TTCAACGTTTTGGAATGTACAGAAAGGTATCCATCA [XGTACX_site179]”, with 8.62 ± 0.42; and “TACATATTTTATAACTGTACTTTTTTATTATCCAAT [XGTACX_site5396]”, with 8.71 ± 0.47; and “AAAAAAAAAAAACATACACACAAATATATACATACA [CACACA_site4011]”, with 9.15 ± 0.33.

In the case of “ACCCTATAGGTAACTACACACCGCATATTGTTTACT [CACACA_site7436]”, the “gcPBM binding intensity (ln)” value worked out at 9.15 ± 0.34. Take “ATAATTTTATATAAATGTACATACATTTTTATTATA [XGTACX_site7368]”: the “gcPBM binding intensity (ln)” value stood at 8.61 ± 0.4.

As to “AAAAAATATATATCACGTGGTAATATATATATATAT [XGTACX_negctrl_site252]”, the “gcPBM binding intensity (ln)” value is 9.16 ± 0.14. In the case of “GATATGATTAACTTATGTTATTCTTGATGATTACGT [CACACA_negctrl_site354]”, the “gcPBM binding intensity (ln)” value was found to be 8.86 ± 0.38. Then “TTAAAAAAATATAATACACACCAAAAATATGCACAT [CACACA_site5209]”, with 9.03 ± 0.38. Then “TACATACACAGACACACACACATATAAATATAAATA [CACACA_site7641]”, with 9.78 ± 0.28; and “TATACACATAGACACACACACATACACGCACATACA [CACACA_site6908]”, with 9.99 ± 0.17. Take “CACGCACGCAGACACACACACACACGCACATATATA [CACACA_site6303]”: the “gcPBM binding intensity (ln)” value amounted to 10.2 ± 0.38.

On to “ACATATAATAAAAAATGTACACACATAAGAAAATTT [XGTACX_site6153]”, for which the “gcPBM binding intensity (ln)” value turned out to be 9.16 ± 0.38. The figure for “ATGTAATGAAACATTGCACACATATAATAATATAAT [CACACA_site8402]” is 9.31 ± 0.35.

With “AAAAAAGAAAAAAGGACACACATAAATATACTCACG [CACACA_site2904]”, the “gcPBM binding intensity (ln)” value stood at 9.16 ± 0.48.

Regarding “AGAAAAAAATAATGTACACACACATATATGTTTATA [CACACA_site7946]”, the “gcPBM binding intensity (ln)” value amounted to 9.14 ± 0.36. The figure for “TTTATTTATTAATACACACACACACCCCCACAAAAT [CACACA_site240]” is 10.1 ± 0.22; for “ATCTCTATGATATATACACACAAATATACAAAAAAA [CACACA_site6605]” it is 8.96 ± 0.45. In the case of “AAAAAAAAAAAAAAAACACACATACACCCCCACCCA [CACACA_site9117]”, the “gcPBM binding intensity (ln)” value was 9.89 ± 0.18. Then “AAGAACAGATAAAATCGTACGTGAAACATGAACTTG [XGTACX_site7793]”, with 9.03 ± 0.48; and “TATATATATATAGACACACACACACCCATATATATA [CACACA_site4117]”, with 9.94 ± 0.23.

For “ATAATTAACAAATACACACACACACCCAGACAAAAA [CACACA_site4445]”, the “gcPBM binding intensity (ln)” value amounted to 10.2.

For the sequence “TTATATATATTTAAAAAAATAACATAAATAAATAAA [CACACA_negctrl_site347]”, the “gcPBM binding intensity (ln)” value was found to be 8.29 ± 0.52. Then “GATCCATTATTGATCCGTACTTATTCATGTTATATA [XGTACX_site5946]”, with 8.91 ± 0.51; and “ATAAAAATAAAAAGTGTGCACACAAAAATATATATA [GTGCAC_site9931]”, with 9.62 ± 0.36; and “ATATAAATAATATAAATACACACTAAAAAAAATATA [CACACA_site542]”, with 8.88 ± 0.44. For the sequence “GGAATAATATAAAACACACACATAAATATAAATATA [CACACA_site3376]”, the “gcPBM binding intensity (ln)” value amounted to 9.45 ± 0.35.
